Experimental data from PubChem BioAssay (NCI).
Several values for one entry are separate records, joined by “and”; a condition that tells them apart may be missing. Identical values can stand only once. About 83,000 compounds went through this panel and 20% of them were active in at least one assay; those are over-represented in the sample as a whole.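 Method: cells in 96-well plates; compound added at one concentration; 48 h incubation; percent growth measured; values under 10 scored active.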 A number with no mark means an inactive call. Activity calls are given as the source filed them.

Tests used:
Assay in all cases: NCI-60 one-dose screen, 48 h (100 = growth as untreated, 0 = no growth, -100 = all killed)
Conditions in all cases: 10 µM unless noted
[1] = test system: MOLT-4 leukemia
[2] = test system: SR leukemia
[3] = test system: RPMI-8226 leukemia
[4] = test system: OVCAR-8 ovarian
[5] = test system: OVCAR-5 ovarian
[6] = test system: OVCAR-4 ovarian
[7] = test system: SK-OV-3 ovarian
[8] = test system: IGROV1 ovarian
[9] = test system: OVCAR-3 ovarian
[10] = test system: HS 578T breast
[11] = test system: T-47D breast
[12] = test system: BT-549 breast
[13] = test system: MDA-MB-435 melanoma
[14] = test system: SW-620 colon
[15] = test system: MCF7 breast
[16] = test system: HCT-116 colon
[17] = test system: HCC-2998 colon
[18] = test system: KM12 colon
[19] = test system: NCI/ADR-RES ovarian

SMILES | growth [1] | growth [2] | growth [3] | growth [4] | growth [5] | growth [6] | growth [7] | growth [8] | growth [9] | growth [10] | growth [11] | growth [12] | growth [13] | growth [14] | growth [15] | growth [16] | growth [17] | growth [18] | growth [19]
OCCN=Cc1c[nH]c2ccccc12 | 101% | 95.4% | 120% | 100% | 91% | 94% | 98.6% | 104% | 97.7% | 97.5% | 94.5% | 107% | 103% | 93.3% | 93% | 96.7% | 107% | 102% | –
Cc1cc[c-]cc1.Fc1c[c-]c(-c2ccccn2)c(F)c1.N#CCC[PH+](CCC#N)c1ccccc1.[Pt+2] | 5.29% (active) | 7.03% (active) | 14.6% | 40.7% | 64.9% | 42.1% | 108% | 30.2% | 28.5% | 40.6% | – | 55.7% | 30.9% | 6.78% (active) | 20.8% | 19.1% | 82.4% | 74.1% | 55.3%
COc1ccc(CN)cc1OC | 112% and 95.2% | 104% | 112% and 105% | 109% and 102% | 110% and 94.9% | 125% and 104% | 113% and 105% | 110% and 101% | 109% and 107% | 110% and 101% | 113% and 97.4% | 113% and 102% | – | 111% and 99.5% | 103% and 95.5% | 97.8% and 102% | 91% and 106% | 120% and 106% | –
CC[C@H](C)[C@H](NC(=O)C12CC(NC)(C1)C2)C(=O)N(C)[C@H](C[C@@H](OC(C)=O)c1nc(C(=O)N[C@@H](Cc2ccccc2)C[C@H](C)C(=O)OC)cs1)C(C)C | 8.66% (active) | -2.59% (active) | 26.3% | 17.5% | 52.7% | 50.3% | 39.6% | 29.7% | -14.1% (active) | 39.2% | 51.9% | -22.4% (active) | -17.5% (active) | – | 15% | 1.15% (active) | 8.1% (active) | 6.78% (active) | –
O=C1C=C(N2CC2)c2ccccc2C1=O | 5.2% (active) | 0.0144% (active) | 40.5% | 73.2% | 123% | 96.1% | 76% | 70.7% | 83.3% | 107% | – | 71.5% | -78.8% (active) | – | 41.5% | 63.4% | 94% | 81.9% | 62.7%
Cc1ccc(NC2=N[C@]34CC(=O)CC[C@]3(C)[C@H]3CC[C@]5(C)C(=O)CC[C@H]5[C@@H]3C[C@@H]4S2)c(C)c1 | -0.311% (active) | -0.627% (active) | -3.52% (active) | 31.7% | 59.1% | 59.6% | 78.5% | 17.7% | -6.33% (active) | 45.3% | – | 2.85% (active) | 16.9% | 4.35% (active) | 18.2% | -27.3% (active) | 84.5% | 44.5% | 53.4%
C[C@]12CC[C@H]3[C@@H](C[C@@H]4SC(Nc5cccc(F)c5)=N[C@@]45CC(=O)CC[C@]35C)[C@@H]1CCC2=O | -3.78% (active) | -11.9% (active) | -22.3% (active) | 39.6% | 65.5% | 59.2% | -18.4% (active) | 60% | -5.24% (active) | 35.4% | -0.755% (active) | -8.61% (active) | 35.9% | 4.62% (active) | 4.46% (active) | -68.8% (active) | 75.5% | 38.7% | –
CCC1(CCSC#N)C(=O)NC(=O)NC1=O | 85.1% | 88.8% | 106% | 102% | 109% | 91.4% | 98.4% | 104% | 105% | 106% | – | 95.3% | 106% | 106% | 91.2% | 94.1% | 98.2% | 104% | 104%
CC(=O)Cc1ccc2c(c1)OCO2 | 121% | 122% | 113% | 96.6% | 94% | 135% | 107% | 111% | 110% | 111% | 103% | 106% | 105% | – | 115% | 102% | 102% | 96.1% | –
CCCn1cc2c3c(cccc31)[C@H]1C[C@@H](C)CN(C)[C@@H]1C2 | 77.6% | 71.4% | 48.4% | 89.1% | 84.4% | 80.6% | 87.9% | 35.1% | 84.4% | 83.6% | 72.6% | 89% | – | – | 85% | 53% | – | 97.6% | 78.8%
C/C=C(/C)C(=O)O[C@H]1CC[C@@]2(C)[C@@H]3CC[C@H]4[C@]5(O)C[C@H](O)[C@@]6(O)[C@@H](CN7C[C@@H](C)CC[C@H]7[C@@]6(C)O)[C@]5(O)C[C@@]42O[C@@]13O | 112% | 97.4% | 113% | 91.9% | 103% | 102% | 118% | 49.3% | 120% | 116% | 118% | – | 108% | 111% | 98.3% | 47.5% | 137% | 122% | 111%
CC[C@H](CC[C@@H](C)[C@H]1CC[C@H]2[C@@H]3CC[C@H]4C[C@]5(CC[C@]4(C)[C@H]3CC[C@]12C)OO[C@](C)(C(F)(F)F)O5)C(C)C | 95% | 93.9% | 98.3% | 97% | 74.3% | 88.4% | 89.9% | 79.3% | 93.2% | 99.8% | – | 82.2% | 96.9% | 92.4% | 93.2% | 98.3% | – | 91.4% | 98%
Cc1ccccc1-n1c(/C=C\c2ccccn2)nc2ccccc2c1=O | 32.7% | -5.07% (active) | 2.88% (active) | 71% | 106% | 67.6% | 86.6% | 67.1% | 50.3% | 44.2% | 49.1% | – | 66.5% | 68.9% | 66.9% | 44% | 38.2% | 65.4% | -19.9% (active)
C(=NC1CCCCC1)=NC1CCCCC1 | 101% and 86.1% | 89.5% and 83.7% | 97.6% and 50% | 124% and 77.4% | 89.7% and 90.7% | 107% and 59.9% | 109% and 91.6% | 108% and 88.4% | 117% and 73% | 91.8% | 104% and 14.6% | 113% and 91.1% | 101% and 88.4% | 106% and 88.6% | 100% and 87.2% | 93.6% and 81.4% | 105% and 87.7% | 109% and 95.7% | –
CN(C)c1ccc([N+](=O)[O-])c([N+](=O)[O-])c1 | 107% and 100% | 78.3% | 106% and 103% | 104% and 96.3% | 113% and 101% | 101% | 108% and 112% | 112% and 107% | 119% and 125% | 96.4% and 103% | 105% and 97.2% | 90.5% and 105% | – | – | 83.6% and 91% | 98.2% and 102% | 96.6% and 107% | 109% and 112% | 104% and 97.9%
COc1ccc2c(c1)c(-c1nc(-c3cn(C)c4ncccc34)cs1)cn2CCCCN1CCOCC1 | -15.6% (active) | -5.63% (active) | -18.1% (active) | 48.5% | 56.9% | 60.2% | 79.7% | 67.8% | 50.8% | 18.8% | – | 76.8% | – | -77.1% (active) | 15.1% | 11.4% | – | -5.62% (active) | 59.6%
